Source: PubChem BioAssay
Activity calls are given as the source filed them.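 The calls were made as follows, unless noted: active = normalized viability below 100% at a tested concentration; inactive = the rest.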 *1 amine or outer side, *2 acyl side, *3 side chain or, on linkers, in order; H or OH if unused. Where a SMILES comes first, the peptide text is derived from it. Bridges are numbered along the chain shown (N, C = ends). Roman numbers before positions name the chains, in order. [ ]: non-standard residue; d: D form. Hexamethylenediamine = C(CCCN[*:2])CCN[*:1]; Dip = N[C@H](C(=O)O)C(c1ccccc1)c1ccccc1; Chg = N[C@H](C(=O)O)C1CCCCC1; NMeA = CN[C@@H](C)C(=O)O

How the values were obtained:
[1] = ovarian cancer cell viability with rucaparib, profiling panel, oncology-focused library, rucaparib conditional (AID 1508598); settings: patient-derived ovarian cancer cells, CellTiter-Glo viability, 144 h, stronger effect = lower value
[2] = survival rescue of mitochondrial mutant cells in low glucose, primary screen, MELAS cybrids, Rieske KO mouse fibroblasts, CellTiter-Glo (AID 1508586;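 active = mean z-score across replicates of 1.96 or higher in either the MELAS or the Rieske mutant cell line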;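 also: z relative to plate mean and SD of compound and empty wells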)
[3] = viability rescue of complex I mutant cybrids, primary screen, cell-based, galactose medium, ATP luminescence (AID 1645843;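 active = z-score of at least 1.8 in each of two replicates, scored against plate mean and spread of sample wells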;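 also: positive z means more ATP and so rescue of galactose-driven cybrid death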); settings: complex I mutant cybrid cells, 72 h, stronger effect = higher value
[4] = at 0.000305 µM, OCI-C5x cells, with rucaparib 10 µM, 100% = cells with rucaparib alone
[5] = at 0.000305 µM, OCI-C5x cells, without rucaparib
[6] = at 0.000305 µM, OCI-P5x cells, with rucaparib 20 µM, 100% = cells with rucaparib alone
[7] = at 0.000305 µM, OCI-P5x cells, without rucaparib
[8] = at 0.00122 µM, OCI-C5x cells, with rucaparib 10 µM, 100% = cells with rucaparib alone
[9] = at 0.00122 µM, OCI-C5x cells, without rucaparib
[10] = at 0.00122 µM, OCI-P5x cells, with rucaparib 20 µM, 100% = cells with rucaparib alone
[11] = at 0.00122 µM, OCI-P5x cells, without rucaparib
[12] = at 0.00488 µM, OCI-C5x cells, with rucaparib 10 µM, 100% = cells with rucaparib alone
[13] = at 0.00488 µM, OCI-C5x cells, without rucaparib
[14] = at 0.00488 µM, OCI-P5x cells, with rucaparib 20 µM, 100% = cells with rucaparib alone
[15] = at 0.00488 µM, OCI-P5x cells, without rucaparib
[16] = at 0.0195 µM, OCI-C5x cells, with rucaparib 10 µM, 100% = cells with rucaparib alone
[17] = at 0.0195 µM, OCI-C5x cells, without rucaparib
[18] = at 0.0195 µM, OCI-P5x cells, with rucaparib 20 µM, 100% = cells with rucaparib alone
[19] = at 0.0195 µM, OCI-P5x cells, without rucaparib
[20] = at 0.0781 µM, OCI-C5x cells, with rucaparib 10 µM, 100% = cells with rucaparib alone
[21] = at 0.0781 µM, OCI-C5x cells, without rucaparib
[22] = at 0.0781 µM, OCI-P5x cells, with rucaparib 20 µM, 100% = cells with rucaparib alone
[23] = at 0.0781 µM, OCI-P5x cells, without rucaparib
[24] = at 0.313 µM, OCI-C5x cells, with rucaparib 10 µM, 100% = cells with rucaparib alone
[25] = at 0.313 µM, OCI-C5x cells, without rucaparib
[26] = at 0.313 µM, OCI-P5x cells, with rucaparib 20 µM, 100% = cells with rucaparib alone
[27] = at 0.313 µM, OCI-P5x cells, without rucaparib
[28] = at 1.25 µM, OCI-C5x cells, with rucaparib 10 µM, 100% = cells with rucaparib alone
[29] = at 1.25 µM, OCI-C5x cells, without rucaparib
[30] = at 1.25 µM, OCI-P5x cells, with rucaparib 20 µM, 100% = cells with rucaparib alone
[31] = at 1.25 µM, OCI-P5x cells, without rucaparib
[32] = at 5 µM, OCI-C5x cells, with rucaparib 10 µM, 100% = cells with rucaparib alone
[33] = at 5 µM, OCI-C5x cells, without rucaparib
[34] = at 5 µM, OCI-P5x cells, with rucaparib 20 µM, 100% = cells with rucaparib alone
[35] = at 5 µM, OCI-P5x cells, without rucaparib

C[C@H](O[C@H]1OCCN(Cc2n[nH]c(=O)[nH]2)[C@H]1c1ccc(F)cc1)c1cc(C(F)(F)F)cc(C(F)(F)F)c1
inactive: viability [1, 4] 106% | viability [1, 5] 113% | viability [1, 6] 100% | viability [1, 7] 105% | viability [1, 8] 111% | viability [1, 9] 113% | viability [1, 10] 109% | viability [1, 11] 105% | viability [1, 12] 122% | viability [1, 13] 123% | viability [1, 14] 110% | viability [1, 15] 114% | viability [1, 16] 108% | viability [1, 17] 114% | viability [1, 18] 115% | viability [1, 19] 112% | viability [1, 20] 117% | viability [1, 21] 125% | viability [1, 22] 117% | viability [1, 23] 117% | viability [1, 24] 116% | viability [1, 25] 130% | viability [1, 26] 112% | viability [1, 27] 119% | viability [1, 28] 120% | viability [1, 29] 144% | viability [1, 30] 117% | viability [1, 31] 113% | viability [1, 33] 147%
active: viability [1, 32] 80.9% | viability [1, 34] 36.6% | viability [1, 35] 97.5%

CN1CCN(S(=O)(=O)c2cc(C(=O)NCC3CCCO3)cc(-c3ccccc3)c2)CC1 (stereo unspecified)
0.37: z-score ([2]; Rieske KO mouse fibroblast survival, CellTiter-Glo 72 h)
inactive: z-score ([2]; MELAS cybrid survival, CellTiter-Glo 48 h, stronger effect = higher value) 0.139 | z-score [3] -0.515

CO[C@H]1C[C@@H]2CC[C@@H](C)[C@@](O)(O2)C(=O)C(=O)N2CCCC[C@H]2C(=O)O[C@H]([C@@H](C)C[C@@H]2CC[C@@H](OCCO)[C@H](OC)C2)CC(=O)[C@H](C)/C=C(\C)[C@H](O)[C@@H](OC)C(=O)[C@H](C)C[C@H](C)/C=C/C=C/C=C/1C
inactive: viability [1, 4] 103% | viability [1, 5] 135% | viability [1, 8] 106% | viability [1, 9] 120% | viability [1, 12] 120% | viability [1, 13] 115% | viability [1, 16] 115% | viability [1, 17] 112% | viability [1, 20] 111% | viability [1, 21] 119% | viability [1, 24] 110% | viability [1, 25] 111% | viability [1, 28] 115% | viability [1, 29] 103% | viability [1, 32] 123% | viability [1, 33] 120%
active: viability [1, 6] 91.8% | viability [1, 7] 83.4% | viability [1, 10] 88% | viability [1, 11] 74.1% | viability [1, 14] 85% | viability [1, 15] 72.9% | viability [1, 18] 79.5% | viability [1, 19] 72.3% | viability [1, 22] 86.3% | viability [1, 23] 73.1% | viability [1, 26] 88% | viability [1, 27] 67.8% | viability [1, 30] 73.4% | viability [1, 31] 60.4% | viability [1, 34] 69.5% | viability [1, 35] 59.4%

CN[C@@H](C)C(=O)N[C@H](C(=O)N1CCC[C@H]1C(=O)N[C@H](C(=O)NCCCCCCNC(=O)[C@@H](NC(=O)[C@@H]1CCCN1C(=O)[C@@H](NC(=O)[C@H](C)NC)C1CCCCC1)C(c1ccccc1)c1ccccc1)C(c1ccccc1)c1ccccc1)C1CCCCC1 (I: H-[NMeA][Chg]P[Dip] / II: H-[NMeA][Chg]P[Dip]; linker I:C-II:C via Hexamethylenediamine)
active: viability [1, 6] 85.6% | viability [1, 7] 93.2% | viability [1, 10] 95.3% | viability [1, 11] 94.9% | viability [1, 14] 83.7% | viability [1, 15] 94.7% | viability [1, 18] 81.4% | viability [1, 19] 99.5% | viability [1, 22] 39.3% | viability [1, 23] 85.3% | viability [1, 26] 19.6% | viability [1, 27] 54.1% | viability [1, 28] 96.9% | viability [1, 30] 13.6% | viability [1, 31] 21.5% | viability [1, 32] 89.4% | viability [1, 34] 0.911% | viability [1, 35] 7.49%
inactive: viability [1, 4] 121% | viability [1, 5] 115% | viability [1, 8] 119% | viability [1, 9] 106% | viability [1, 12] 129% | viability [1, 13] 111% | viability [1, 16] 115% | viability [1, 17] 108% | viability [1, 20] 110% | viability [1, 21] 112% | viability [1, 24] 114% | viability [1, 25] 116% | viability [1, 29] 105% | viability [1, 33] 120%

COc1cccc2c1C(=O)c1c(O)c3c(c(O)c1C2=O)C[C@@](O)(C(=O)CO)C[C@H]3O[C@H]1C[C@H](N)[C@@H](O)[C@H](C)O1
inactive: viability [1, 4] 101% | viability [1, 5] 108% | viability [1, 6] 107% | viability [1, 7] 105% | viability [1, 9] 106% | viability [1, 10] 103% | viability [1, 11] 106% | viability [1, 14] 106% | viability [1, 20] 103%
active: viability [1, 8] 94.3% | viability [1, 12] 90.6% | viability [1, 13] 95.4% | viability [1, 15] 97.5% | viability [1, 16] 78.4% | viability [1, 17] 75.5% | viability [1, 18] 92% | viability [1, 19] 54.5% | viability [1, 21] 83.9% | viability [1, 22] 54% | viability [1, 23] 30.8% | viability [1, 24] 37.5% | viability [1, 25] 43.3% | viability [1, 26] 45.3% | viability [1, 27] 15.5% | viability [1, 28] 15.6% | viability [1, 29] 31.1% | viability [1, 30] 11.7% | viability [1, 31] 10.8% | viability [1, 32] 8.09% | viability [1, 33] 2.52% | viability [1, 34] 3.69% | viability [1, 35] 5.43%
